The campaign covered roughly 310,000 compounds. About 14,000 (4.5%) showed an effect of 50% or more. Effects have a minus sign here. For the sample, strong results were picked, then their nearest neighbours and some compounds at random.
Target: human ether-à-go-go-related gene (hERG) potassium channel (human, UniProt Q12809)
Experiment: primary screen, population patch clamp on CHO cells stably expressing hERG; higher = less effect of the substance
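Further: peak tail current of the secondary pulse compared with the same well before compound.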

Sequence of human ether-à-go-go-related gene (hERG) potassium channel (Q12809 whole entry, looked up): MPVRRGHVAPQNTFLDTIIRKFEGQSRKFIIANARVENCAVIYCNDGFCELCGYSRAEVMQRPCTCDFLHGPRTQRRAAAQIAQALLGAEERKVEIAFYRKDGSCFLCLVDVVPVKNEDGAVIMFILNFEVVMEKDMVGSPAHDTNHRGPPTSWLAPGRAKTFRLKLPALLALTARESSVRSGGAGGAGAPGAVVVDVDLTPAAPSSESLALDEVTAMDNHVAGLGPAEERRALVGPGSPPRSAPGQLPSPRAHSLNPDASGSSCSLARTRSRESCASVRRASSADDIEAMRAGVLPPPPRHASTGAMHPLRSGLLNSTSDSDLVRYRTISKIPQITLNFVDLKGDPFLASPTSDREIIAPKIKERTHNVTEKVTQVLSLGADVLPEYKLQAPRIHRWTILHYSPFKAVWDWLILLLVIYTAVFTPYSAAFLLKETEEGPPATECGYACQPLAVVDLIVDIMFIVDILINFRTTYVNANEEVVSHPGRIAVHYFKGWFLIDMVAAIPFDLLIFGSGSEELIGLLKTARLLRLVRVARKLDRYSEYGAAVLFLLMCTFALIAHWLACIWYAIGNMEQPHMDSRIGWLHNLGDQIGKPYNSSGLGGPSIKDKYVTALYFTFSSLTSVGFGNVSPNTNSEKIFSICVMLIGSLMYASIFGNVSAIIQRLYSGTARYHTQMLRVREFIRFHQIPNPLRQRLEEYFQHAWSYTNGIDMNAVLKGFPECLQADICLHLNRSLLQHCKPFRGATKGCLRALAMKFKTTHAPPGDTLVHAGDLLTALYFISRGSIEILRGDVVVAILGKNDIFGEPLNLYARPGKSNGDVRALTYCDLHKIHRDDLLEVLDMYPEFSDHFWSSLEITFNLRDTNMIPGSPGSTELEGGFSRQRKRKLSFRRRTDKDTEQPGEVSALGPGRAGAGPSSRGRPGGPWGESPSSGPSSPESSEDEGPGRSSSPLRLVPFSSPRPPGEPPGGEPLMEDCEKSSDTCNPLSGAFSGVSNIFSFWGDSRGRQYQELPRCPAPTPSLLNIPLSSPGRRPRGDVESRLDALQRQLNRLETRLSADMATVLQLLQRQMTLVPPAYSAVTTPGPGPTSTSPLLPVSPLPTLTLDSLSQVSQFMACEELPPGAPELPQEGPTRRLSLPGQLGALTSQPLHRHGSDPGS

| SMILES | hERG current change (%, negative = inhibition) at 10uM |
| --- | --- |
| O=C(/C=C/c1ccc(OCCCF)cc1)N1CCOCC1 | 1.61% |
| CC(=O)Oc1ccc2ccccc2c1C(NC(=O)Cc1ccccc1)c1ccccc1Cl (centres unmarked) | 7.9% |
| CCCCNC(=O)C1CCN(Cc2ccccn2)CC1 | 12% |
| Cc1cc(C)n(-c2nc3c(c(=O)[nH]c(=O)n3C)n2C)n1 | 10.1% |
| Cc1c(CN2CCC(n3nccc3NC(=O)CCc3ccccc3)CC2)cnn1C | 12.6% |
| CCCCNCc1cc(Br)c(OCC(=O)NCc2ccccc2)c(OC)c1.Cl | -39.4% |
| Cc1nc(SCC(=O)N2CCCCCC2)[nH]c(=O)c1C | 19.5% |
| COc1cc(-c2noc(C)n2)cc(OC)c1OC | 13.4% |
| CCC(=O)c1ccc(N2CCCC2)c(F)c1 | 6.95% |
| Cc1cc(C)c(C#N)c(Nc2cccc(Br)c2)n1 | 12.5% |
| O=C(CCC(=O)N1CCOc2ccc(Cl)cc21)NCCCN1CCC(Cc2ccccc2)CC1 | -75% |
| OCCN(CCCn1c(C(F)(F)F)nc2ccccc21)c1nc(CN2CCCCC2)cs1 | -19% |
| O=C(c1cccc(F)c1)N1CCN(c2ccc([N+](=O)[O-])c3cccnc23)CC1 | -66.1% |
| CN1CCN(C(=O)/C=C/c2ccc(Cl)cc2)CC1 | -44.8% |
| O=C(N/N=C\c1c(O)ccc2ccccc12)c1ccc(O)cc1 | 14.3% |
| COc1ccc(NC(=O)c2ccc(CN3CCN(c4ccccc4)CC3)cc2)cc1 | -9.47% |
| CCCc1ccc(OCC(O)CN2CCN(C(=O)OCC)CC2)cc1.Cl (centres unmarked) | -52.2% |
| O=S(=O)(Nc1cccnc1Cl)c1ccc2c(c1)OCCO2 | 15.4% |
| CCCc1nc2ccccc2[nH]1 | 24.6% |
| Cc1cccc(-n2ncc3c2CCCC3NC(=O)CCc2ccncc2)c1C (centres unmarked) | 4.95% |
| O=C(Nc1ccc(Cl)cc1)C(Cl)C(=O)c1ccccc1 (centres unmarked) | -3.81% |

| SMILES | hERG current change (%, negative = inhibition) at 10uM |
| --- | --- |
| CCCCC(=Nc1ccc(N)cc1)C1=C(O)C(C(=O)OC)C(C)(C)CC1=O (centres unmarked) | -1.62% |
| COc1cccc(CNS(=O)(=O)c2c(C)nc3sccn3c2=O)c1 | -13.6% |
| CCCn1c2ccccc2c2cnn(CC(=O)NCCCN3CCCC(C)C3)c(=O)c21 (centres unmarked) | -70.8% |
| Cc1ccc2c(c1)C(c1ccccc1)N(C(=O)c1ccccc1)CC(=O)N2 (centres unmarked) | -7.17% |
| CCOc1cccc(=O)c2c(C)n(CC(=O)c3ccccc3)c(C)c12 | -6.91% |
| Cc1ccc(CN2CCN(Cc3cccc(C)n3)CC2CCO)cc1 (centres unmarked) | -40.2% |
| CN1CCN(S(=O)(=O)c2ccc(Nc3cccc(Cl)c3)c([N+](=O)[O-])c2)CC1 | -20.7% |
| O=C(CN1CCN(c2ccc(C(F)(F)F)cn2)CC1)Nc1ccc2c(c1)OCO2 | -14% |
| COC(=O)c1ccc(NS(=O)(=O)c2cc3c4c(c2)C(C)C(=O)N4CCC3)cc1 (centres unmarked) | 2.73% |
| C=CCN(CC=C)C(=O)c1ccc(OC2CCN(Cc3ccccn3)CC2)cc1 | -9.67% |
| CC(=O)c1sc2nc(-c3ccco3)ccc2c1N | 0.505% |
| CCN1CCN(CCC(=O)Nc2ccc(F)c(F)c2)CC1 | -17.1% |
| O=C(Cn1nc(-c2ccc(N3CCOCC3)c([N+](=O)[O-])c2)c2ccccc2c1=O)N1CCCCC1 | -68.2% |
| COC(=O)c1cc(NC(=O)c2cccs2)ccc1N1CCOCC1 | -1.74% |
| CC1=CC(c2ccc(Cl)cc2)n2ncnc2N1 (centres unmarked) | -9.02% |
| CCn1cc(C(=O)N2CCN(c3ccccn3)CC2)c2cc(OC)c(OC)cc2c1=O | -14.4% |
| c1ccc(CCc2nn3c(C4COc5ccccc5O4)nnc3s2)cc1 (centres unmarked) | -1.79% |
| O=S(=O)(NCC(c1ccco1)N1CCN(c2ccccc2)CC1)c1ccc(F)cc1 (centres unmarked) | 0.0547% |
| Nc1ccc2nc(SCC(=O)c3ccccc3)sc2c1 | 9.11% |
| COc1ccc2[nH]c(=O)c(CN(CCO)S(=O)(=O)c3c(C)ccc4nsnc34)cc2c1 | -3.86% |
| CCOC(=O)CC1C(=O)NCCN1C(=O)Nc1ccc(Cl)cc1 (centres unmarked) | 2.37% |

| SMILES | hERG current change (%, negative = inhibition) at 10uM |
| --- | --- |
| CCOC(=O)c1[nH]cnc1C(=O)Nc1ccc([N+](=O)[O-])cc1 | 4.57% |
| COc1ccc(S(=O)(=O)N2Cc3ccccc3CC2C(=O)N2CCOCC2)cc1OC (centres unmarked) | -18.7% |
| CCOc1ccc(C(=O)Nc2nc(C)cc(C)n2)cc1[N+](=O)[O-] | -49.6% |
| CCOC(=O)C1CCN(CCCSc2ccccc2)CC1.Cl | -62.4% |
| Cc1oc(-c2cc3c(cc2Cl)OCO3)nc1CN1CCCC(C(=O)N2CCOCC2)C1 (centres unmarked) | -24.7% |
| O=C(NC1CCCCC1)c1cc([N+](=O)[O-])ccc1N1CCCC1 | -0.526% |
| Cc1ccc2nc(SCC(=O)N3CCN(c4ccccc4)CC3)[nH]c2c1 | 1.42% |
| CCn1cc(C(=O)N2CCN(C3CCCCC3)CC2)c2cc(OC)c(OC)cc2c1=O | -20.6% |
| COc1ccccc1N1CCN(C(=O)c2cc(=O)c3cc(C)ccc3o2)CC1 | -50.7% |
| CCN1CCCC1Cn1cnc2c([nH]c3ccc(C)cc32)c1=O (centres unmarked) | -70% |
| Cc1ccc(NC(=O)Cn2c(=O)cnc3ccccc32)cc1S(=O)(=O)N1CCOCC1 | -30.4% |
| CCOc1ccc(/C=N/NC(=S)NC2CC3CC2C2C=CCC32)cc1 (centres unmarked) | 6.33% |
| CC1(c2nnc(-c3ccc(F)cc3)o2)CC(c2c(Cl)cccc2Cl)=NO1 (centres unmarked) | -37% |
| CCC(=O)N1CCN(c2nc(C)nc3sc(C)c(C)c23)CC1 | -62% |
| COc1cccc(N2C(=O)[C@H]3C(C(=O)c4cnccn4)=NN[C@H]3C2=O)c1 | 13.2% |
| COc1ccccc1C(=O)NCCC(=O)NCC(c1ccco1)N1CCCC1 (centres unmarked) | 13.7% |
| CC(=O)n1cc(N(C(=O)CCl)c2ccc(C)cc2)c2ccccc21 | -5.35% |
| CC(C)N(C(=O)CSc1nc(COc2ccccc2)nc2ccccc12)C(C)C | -4.66% |
| CCOc1ccccc1OCC(=O)NCCc1ccc(S(N)(=O)=O)cc1 | 10.9% |
| COc1cccc(-n2c(Cc3cc(=O)[nH]c(=O)[nH]3)nnc2SCc2cccc(C(F)(F)F)c2)c1 | 15.8% |
| CCOC(=O)c1cc(CC)sc1NC(=O)C1CC1 | -7.16% |

| SMILES | hERG current change (%, negative = inhibition) at 10uM |
| --- | --- |
| Cc1cc([N+](=O)[O-])ccc1NC(=O)c1sc2ncn(CC(=O)N3CCOCC3)c(=O)c2c1C | -0.176% |
| CCC/C(O)=C1\C(=O)CC(C)(C)CC1=Nc1ccccc1OC | -13.4% |
| CN(CCc1ccccc1)Cc1c[nH]c2ccccc12.O=C(O)C(=O)O | -56.7% |
| Cn1c(SCC(=O)Nc2cccc(F)c2)nnc1-c1cccnc1 | -33.1% |
| O=C(Nc1ccc(Br)c(Br)c1)C1CCCO1 (centres unmarked) | 3.39% |
| O=C(c1cc(COc2ccc(F)cc2Cl)on1)N1CCN(C2CCCC2)CC1 | -61.4% |
| CCOC(=O)C1=C(CN2CCc3ccccc32)NC(=O)NC1c1cccc([N+](=O)[O-])c1 (centres unmarked) | -7.46% |
| CCC(C)(C)n1nnnc1C(c1ccccc1OC)N1CCN(C(=O)c2ccco2)CC1 (centres unmarked) | -32.6% |
| Cc1cc([N+](=O)[O-])nn1CCCC(=O)N1CCN(c2ccc(F)cc2)CC1 | -53.2% |
| Cc1ccc(S(=O)(=O)NNC(=O)c2ccoc2C)cc1 | -70.6% |
| COc1ccc(NC(=O)CCSc2ccc3ccccc3n2)cc1 | -11.7% |
| Cn1c(NCc2ccco2)nc2ccccc21 | -10.2% |
| Cc1ccc2c(c1)C1CN(C)CCC1N2C(=O)c1cccc(S(=O)(=O)N(C)C)c1.c1ccccc1 (centres unmarked) | -25% |
| Cc1ccccc1NC1=NCC(C)S1 (centres unmarked) | -2.32% |
| Cc1ccccc1C1CC(c2ccc(Br)cc2)Nc2nc(N)nn21 (centres unmarked) | -52.3% |
| CN1CCCN(CC(O)COCc2cccs2)CC1 (centres unmarked) | -2.94% |
| CCOc1cc(CNCc2ccccn2)cc(Cl)c1OC.Cl | 29.6% |
| COc1ccc(C(=O)N/C(=C\c2ccco2)C(=O)NCc2cccnc2)cc1 | -66.7% |
| O=C(COc1ccc(Cl)cc1)N1CCN(c2ccc([N+](=O)[O-])c(N3CCCCC3)c2)CC1 | 2.92% |
| COc1cccc(OCC(O)CN2CCOCC2)c1.Cl (centres unmarked) | 18.7% |

— article PMC4336329 (PLoS ONE, 2015)
